Screening data (PubChem BioAssay)
In the library only some 6.2% were active in any assay of this set; here they are far more common.
FMDV antiviral: antivirals against foot and mouth disease virus. FMDV antiviral cell-based qHTS. Potency, µM (series often up to 57.9 µM), hits mostly inhibitors. 410,000 compounds, 1.2% hits. AID 1159524; calls by dose curve; tested in HEK293T cells; further: read-out not given here; nearly all actives have a fitted effect of over 45% in size
HCMV inh: human cytomegalovirus inhibition | HFF cells, HCMV-luciferase reporter, 72 h; active compounds read low | activity change, negative = inhibition, % at 57.5 µM | 410,000 compounds, 4.5% hits | AID 1259415; in the data active means activity change below about -60%; inconclusive means no clear call, values can overlap the other calls; inactive means above about -39%
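After 16 h attachment at 37C, HFF cells received test compound and HCMV-luciferase (1 PFU/cell); reporter luminescence read 72 h later, data normalized against buffer-only and known inhibitor Salinomycin.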
Lassa entry inh: inhibitors of Lassa virus binding or cell entry; Lassa virus pseudotype entry inhibition, cell reporter; Potency, µM (top dose mostly 37.9 µM), actives largely listed as inhibitors; 300,000 compounds, 1.2% hits; AID 540256; calls by dose curve; tested in HEK293 cells; further: nearly all actives have a fitted effect of over 50% in size
Marburg entry inh: blocks Marburg virus binding to or entry into cells. Marburg virus pseudotyped entry inhibition, cell reporter. Potency, µM (titrated, usually from 37.8 µM), hits mostly inhibitors. 300,000 compounds, 1.8% hits. AID 540276; calls by dose curve; tested in HEK293 cells
A number is an active result.

For Cc1nn(C)c(C)c1CNC(=O)c1nn2c(c1Cl)NC(c1cccs1)CC2C(F)(F)F (stereo not given) the results were HCMV inh -86, Lassa entry inh inactive and Marburg entry inh inconclusive.
COC(=O)c1cccc(NC(=O)c2nsc3ccccc23)c1 was read as FMDV antiviral inactive, HCMV inh inactive, Lassa entry inh inconclusive and Marburg entry inh inconclusive.
`Cc1cccc(NC(=O)CSc2ccc(-c3ccccn3)nn2)c1` gave FMDV antiviral inactive, HCMV inh -105 and Lassa entry inh inactive.
CCOC(=O)N1CCN(C(=O)c2ccc3c(c2)NC(=O)/C(=C/c2ccccc2)S3)CC1 was read as FMDV antiviral inactive, HCMV inh inconclusive, Lassa entry inh inconclusive and Marburg entry inh inconclusive.
`CCNc1nc(NC(C)(C)C)nc(N2CCCCC2)n1` gave FMDV antiviral inactive, HCMV inh -72, Lassa entry inh inconclusive and Marburg entry inh 2µM.
Screening C#CCOCCOCCOCCNc1nc(N2CCN(C(=O)CCCCCCCCCCNC(=O)[C@@H](CCC(=O)O)n3cc(CCCCCN)nn3)CC2)nc(N2CCN(C(=O)CCCCCCCCCCNC(=O)[C@H]([C@@H](C)CC)n3cc(CCCCCN)nn3)CC2)n1 returned FMDV antiviral inactive.
Screening COc1ccccc1N1CCN(c2nc(CNC(=O)c3ccccc3F)nc3ccccc23)CC1 returned FMDV antiviral inactive.
Screening Cc1ccc(S(=O)(=O)/N=C2\C=C(NS(=O)(=O)c3ccccc3)C(=O)c3ccccc32)c(C)c1 returned FMDV antiviral inactive, HCMV inh -91, Lassa entry inh inactive and Marburg entry inh inactive.
Screening C[n+]1c(/C=C/c2ccc(O)cc2)ccc2ccccc21 returned FMDV antiviral inactive, HCMV inh inactive, Lassa entry inh inactive and Marburg entry inh inconclusive.
For CC(=O)OC[C@H]1O[C@H](CCON=C(C)CCC(=O)OC[C@H]2O[C@H](C#Cc3ccccc3)C=C[C@H]2Oc2ccc(C)cc2)C=C[C@H]1OC(C)=O the results were Marburg entry inh inactive.
Cc1cc(C)nc(-c2cccc3c2OC(CNC(=O)c2ccc(Cn4nc(C)cc4C)cc2)C3)n1 (stereo not given) was read as FMDV antiviral inactive.
Screening Cc1ccc2[nH]c(C)c(CCNC(=O)c3cc4cc(Br)ccc4oc3=O)c2c1 returned FMDV antiviral inactive, HCMV inh inactive, Lassa entry inh inactive and Marburg entry inh inactive.
`COc1ccc(NC(=O)/C=C/c2ccc(S(=O)(=O)N3CCOCC3)cc2)cc1` gave FMDV antiviral inactive and HCMV inh inactive.
O=c1ccc(/C=C/c2ccccc2)nn1Cc1ccc(F)cc1 was read as FMDV antiviral inconclusive, HCMV inh inactive, Lassa entry inh inconclusive and Marburg entry inh inactive.
`Cc1ccc(-c2nn(C)c(=O)c3ccccc23)cc1CNC(=O)/C=C/c1ccccc1` gave FMDV antiviral inactive, HCMV inh inactive, Lassa entry inh 21µM and Marburg entry inh inconclusive.
For CC1Cc2ccccc2N1C(=O)CSc1nnc2n1C(C)(C)Cc1ccccc1-2 (stereo not given) the results were FMDV antiviral inconclusive, HCMV inh inconclusive, Lassa entry inh inactive and Marburg entry inh inactive.
For C[C@@H](Oc1ccccc1)c1nnn(Cc2ccccc2)c1-c1c([C@@H](C)Oc2ccccc2)nnn1Cc1ccccc1 the results were FMDV antiviral inactive and HCMV inh -72.4.
`Cc1cc(C)nc(N(C#N)CN2C(=O)c3ccccc3S2(=O)=O)n1` gave FMDV antiviral 40µM, HCMV inh inactive, Lassa entry inh inactive and Marburg entry inh inactive.
O=C(NC(=S)Nc1ccc(F)cc1)c1ccc2c(c1)OCCO2 was read as FMDV antiviral inactive, HCMV inh inactive, Lassa entry inh 13µM and Marburg entry inh inconclusive.
`COc1ccc(-c2noc(CCCC(=O)NC3CCCCC3)n2)cc1` gave FMDV antiviral inactive, HCMV inh -72.3, Lassa entry inh inactive and Marburg entry inh inconclusive.
Screening COc1cc2c(cc1Nc1nc(Nc3ccsc3C(N)=O)c3cc[nH]c3n1)N(C(=O)CN(C)C)CCC2(C)C returned Lassa entry inh 0.5µM.
CN1OC(C)(CC(=O)NCc2ccccc2)N=C1c1ccccc1F (stereo not given) was read as HCMV inh inactive.
Screening OC1(c2ccc3c(c2)CN(Cc2ccccn2)CCO3)CCN(c2ccccc2F)CC1 returned FMDV antiviral inactive.
For CCCNC(=O)C(Cc1ccccc1)NC(=O)c1ccccn1 (stereo not given) the results were FMDV antiviral inactive and HCMV inh inactive.
`Cc1cccc(-n2ncc3c2CCCC3NC(=O)c2ccncc2)c1C` (stereo not given) gave FMDV antiviral inconclusive and HCMV inh -79.
CN1CCN(C2Cc3ccc(F)cc3Sc3cc(F)c(Cl)cc32)CC1 (stereo not given) was read as FMDV antiviral inactive, HCMV inh -95, Lassa entry inh inconclusive and Marburg entry inh inconclusive.
Screening O=c1cc(-c2ccccc2)n2c(SCc3ccccc3Cl)nnc2[nH]1 returned FMDV antiviral inactive, HCMV inh inactive and Lassa entry inh inactive.
For CC(=O)O[C@@H]1C[C@@]2(C)C(c3ccoc3)C[C@H]3O[C@]32[C@]2(C)C(=O)C(O)=C3C(C)(C)C(=O)C=C[C@]3(C)C12 (stereo not given in full) the results were FMDV antiviral 25.1µM.
`CCCCCC(=O)Nc1cc(S(=O)(=O)O)cc2cc(S(=O)(=O)O)cc(O)c12` gave FMDV antiviral inactive, HCMV inh -77.5, Lassa entry inh inactive and Marburg entry inh inconclusive.
For C/C(=N\Nc1ncc(Cl)cc1Cl)c1ccccn1 the results were FMDV antiviral 5.6µM, Lassa entry inh inconclusive and Marburg entry inh 0.89µM.
Screening COC(=O)[C@H]1[C@@H](c2ccccc2)NC(=O)N(CCc2cc(OC)c(OC)c(OC)c2)[C@@H]1C returned Marburg entry inh inactive.
`O=C(CNC(=O)c1cccc(Br)c1)N/N=C/c1cn[nH]c1-c1ccccc1` gave FMDV antiviral inactive, HCMV inh inactive, Lassa entry inh inconclusive and Marburg entry inh inconclusive.
For COC(=O)c1ccc(CN2C(=O)[C@]3(O[C@H](C)CC4=CCCC43)c3c(Br)cccc32)cc1 (stereo not given in full) the results were Marburg entry inh inactive.
For O=C(CSc1cn(CC(=O)N2CCCCC2)c2ccccc12)Nc1ccccc1F the results were FMDV antiviral inconclusive, HCMV inh inconclusive and Lassa entry inh inactive.
Screening CCN(C)C(=O)C1=COC2=NC(=O)N(Cc3ccccc3)CCN12 returned HCMV inh inactive.
For COc1ccc2oc(=O)c(C(=O)Nc3cccc(C(=O)O)c3)cc2c1 the results were FMDV antiviral inconclusive, HCMV inh inactive, Lassa entry inh inactive and Marburg entry inh 2.8µM.
CC(C)(C)c1cc(C(=O)N/N=C/c2ccccc2O)n(-c2ccccc2)n1 was read as FMDV antiviral inactive, HCMV inh -97, Lassa entry inh inconclusive and Marburg entry inh inconclusive.
CCOc1ccc2nc(N[C@@](NC(=O)CC)(C(=O)OC)C(F)(F)F)sc2c1 was read as Marburg entry inh inactive.
`CN=c1scc(-c2ccco2)n1/N=C/c1ccc(O)c(O)c1` gave FMDV antiviral 14µM, HCMV inh inactive, Lassa entry inh inconclusive and Marburg entry inh inconclusive.
For O=C(O)c1cccc(NC(=O)c2ccc(N3C(=O)c4ccc(C(=O)Nc5cccc(C(=O)O)c5)cc4C3=O)cc2)c1 the results were FMDV antiviral inactive, HCMV inh inactive, Lassa entry inh inactive and Marburg entry inh inactive.
`Cc1ccc(CN2C(=O)C(F)(F)Oc3ccc(C)cc32)cc1` gave FMDV antiviral inactive and HCMV inh inactive.
